# Laboratory results as given in article PMC13083723 (Patterns, 2026).
# Out of some 5,400 compounds screened, about 190 (3.5%) showed an effect of 50% or more. What follows is part of a selection rich in strong results, with near analogues and random picks from the rest.
# Test system: Vero-E6
# Assay: primary screen, phospholipidosis by LipidTOX staining; higher = more effect of the substance
# Conditions: 10 µM
# Summary of the method: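 Single-concentration screen at 10 μM, with DMSO 0.1 v/v % and amiodarone 10 μM as controls. Read-out is LipidTOX Red phospholipid staining, which tolerates aldehyde fixation, in Vero-E6 cells.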
row,SMILES,result_ITMP
1,COc1cc(N2CCC(N3CCN(C)CC3)CC2)ccc1Nc1ncc(Cl)c(Nc2ccccc2P(C)(C)=O)n1,-0.55%
2,CC1(S(=O)(=O)[O-])CC(=O)c2ccccc2C1=O (stereo not shown),-0.84%
3,OC[C@@H](O)C(O[C@@H]1O[C@H](CO)[C@H](O)[C@H](O)[C@H]1O)[C@H](O)[C@@H](O)CO (stereo partly shown),-8.28%
4,Cn1ncc(Cl)c1-c1cc(C(=O)N[C@H](CN)Cc2ccc(F)c(F)c2)oc1Cl,82.6%
5,COc1ccc2c(c1)N(C[C@H](C)CN(C)C)c1ccccc1S2,53%
6,C=CC(=O)Nc1cccc(Oc2nc(Nc3ccc(N4CCN(C)CC4)cc3OC)ncc2Cl)c1,-1.32%
7,Cc1nc(=O)c2c([nH]1)CCSC2,-2.05%
8,COc1cc(C(=O)NCc2ccc(OCCN(C)C)cc2)cc(OC)c1OC,-1.29%
9,CCCNCC(O)COc1ccccc1C(=O)CCc1ccccc1 (stereo not shown),86.6%
10,CCN(CC)CCOC(=O)C(c1ccccc1)c1ccccc1,3.73%
11,C[N+]1([O-])[C@@H]2C[C@@H](OC(=O)[C@H](CO)c3ccccc3)C[C@H]1[C@@H]1O[C@@H]12 (stereo partly shown),-4.04%
12,COc1cc(CN(CCN)C(=O)c2cccs2)ccc1OCc1ccccc1,85.4%
13,NC[C@@H]1O[C@H](O[C@H]2[C@@H](O)[C@H](O[C@@H]3[C@@H](O)[C@H](N)C[C@H](N)[C@H]3O[C@H]3O[C@H](CN)[C@@H](O)[C@H](O)[C@H]3N)O[C@@H]2CO)[C@H](N)[C@@H](O)[C@@H]1O,-2.72%
14,CCCC[C@@H](NC(=O)[C@@H](Cc1cn(C(=O)OC)c2ccccc12)NC(=O)[C@H](CC(C)(C)C)NC(=O)N1[C@H](C)CCC[C@@H]1C)C(=O)[O-],-3.76%
15,C[C@H](CCC(=O)NCCS(=O)(=O)O)[C@H]1CC[C@H]2[C@@H]3[C@H](O)C[C@@H]4C[C@H](O)CC[C@]4(C)[C@H]3C[C@H](O)[C@]12C,-2.23%
16,CN(C)CCCOc1nn(Cc2ccccc2)c2ccccc12,51.2%
17,OC1(c2ccc(Cl)c(C(F)(F)F)c2)CCN(CCCC(c2ccc(F)cc2)c2ccc(F)cc2)CC1,36.2%
18,Cc1onc(-c2ccccc2Cl)c1C(=O)N[C@@H]1C(=O)N2[C@@H]1SC(C)(C)[C@@H]2C(=O)[O-],4.56%
19,CO[C@H]1C[C@H](O[C@H]2CC[C@@]3(C)[C@H](CC[C@@H]4[C@@H]3CC[C@]3(C)[C@@H](C5=CC(=O)OC5)[C@@H](OC(C)=O)C[C@]43O)C2)O[C@@H](C)[C@@H]1O,-2.23%
20,CCc1oc2ccccc2c1C(=O)c1ccc(OCC(=O)O)cc1,-9.49%
21,Nc1ncnc2c1c(-c1ccc(Oc3ccccc3)cc1)nn2C1CCCC1,-1.17%
22,CC(C)Cc1ccc(C(C)C(=O)O)cc1 (stereo not shown) [R4A_0001344_001 / SPE_K14965640],1.58%
23,CO[C@H]1/C=C/O[C@@]2(C)Oc3c(C)c(O)c4c(O)c(cc([O-])c4c3C2=O)NC(=O)/C(C)=C\C=C\C(C)[C@H](O)[C@@H](C)[C@@H](O)[C@@H](C)[C@H](OC(C)=O)[C@@H]1C (stereo partly shown),-1.11%
24,O=C([O-])C(Cl)Cl,-4.51%
25,CC(=O)OCC1=C(C(=O)[O-])N2C(=O)[C@@H](NC(=O)CSc3ccncc3)[C@H]2SC1,-1.36%
